Compounds with a hit are over-represented: about 1.5% of the library has one in this group of screens.
S1P2 agonist: S1P2 (human) receptor agonism | activation, % at 4.5 µM | S1P2-expressing cell line, agonist reporter read-out | 97,000 compounds, 0.46% hits; in the data active = activation above about 16%;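 also: 0% = vehicle low control and 100% = maximal reference agonist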
Target sequence (O95136 whole entry, looked up): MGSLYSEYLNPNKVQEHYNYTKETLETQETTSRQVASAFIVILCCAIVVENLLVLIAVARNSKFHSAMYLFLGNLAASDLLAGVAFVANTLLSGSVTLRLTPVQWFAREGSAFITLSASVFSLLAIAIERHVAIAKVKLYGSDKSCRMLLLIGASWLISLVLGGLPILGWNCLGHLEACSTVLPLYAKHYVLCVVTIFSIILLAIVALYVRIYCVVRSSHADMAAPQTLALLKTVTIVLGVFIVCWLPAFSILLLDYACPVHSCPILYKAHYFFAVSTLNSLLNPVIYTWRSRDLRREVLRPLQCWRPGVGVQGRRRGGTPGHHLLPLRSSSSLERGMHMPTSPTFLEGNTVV
Mac1 fbg inh: inhibitors of human CD11b/CD18 binding to fibrinogen. K562 CD11b/CD18 adhesion to fibrinogen, ATPlite luminescence; Mn2+ added to activate the integrin. 93,000 compounds, 0.54% hits. AID 1497. inhibition, % at 10 µM;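 active = primary inhibition of 50% or more at 10 µM, then 40% or more on retest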
CD11b adhes enh: enhancers of human CD11b/CD18 binding to fibrinogen | P05107+P11215 | K562 CD11b/CD18 adhesion to fibrinogen, ATPlite luminescence | activation, % at 10 µM | 93,000 compounds, 0.07% hits;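 active = 10 µM primary screen giving 50% or more activity, confirmed by 40% or more on retest at that dose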
S1P2 blocker: blocks the human S1P2 receptor; O95136; cell-based S1P2 antagonist assay, inhibition at 5 uM; 97,000 compounds, 0.21% hits; inhibition, % at 5 µM; in the data active = inhibition above about 45%;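 also: CRE beta-lactamase reporter cells expressing human S1P2 stimulated with S1P; 0% = agonist at EC80 alone and 100% = agonist plus reference antagonist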
GALR2 agonist: agonists of human galanin receptor 2 (GALR2) | O43603 | GALR2-expressing cells, agonist activation read-out | activation, % (concentration not given with the values) | 140,000 compounds, 0.48% hits | AID 803; in the data active = activation above about 5%, passing the limit was not always enough;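 also: 0% = vehicle buffer wells and 100% = reference agonist at full effect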
GALR2 antag: antagonists of human galanin receptor 2 (GALR2) | O43603 | GALR2-expressing cells, antagonist mode | inhibition, % at 4 µM | 140,000 compounds, 0.39% hits | AID 828; in the data active = inhibition above about 27%;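 also: cells stimulated with galanin 1-16 at roughly its EC80; 0% = agonist challenge control and 100% = basal control without agonist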
Starred values were filed as active, the others as inactive; . = not tested or not shown.

SMILES	S1P2 agonist	Mac1 fbg inh	CD11b adhes enh	S1P2 blocker	GALR2 agonist	GALR2 antag
Cc1nc2ccc(-c3nc4ccccc4o3)cc2[nH]1	-8	10	-10	26	-1	-5
CCC(=O)N1C(C(=O)NCc2ccc(OC)cc2)CSC1c1ccc(OC)cc1 (stereo unspecified)	-3	2	-12	5	-3	-2
CCNC(=O)c1cc2c(=O)n3cccc(C)c3nc2n(CCc2ccccc2)c1=N	-4	1	4	0	0	4
COc1ccccc1NC(=O)CSc1nc2n[nH]c(C)c2c(=N)n1-c1ccccc1Cl	21*	.	.	-22	-1	-7
COC(=O)c1cn(NC(=O)c2cccc(OC)c2)c(=O)c2ccccc12	-6	.	.	-31	0	7
COc1cc(CNCc2ccncc2)cc(Br)c1OCc1ccccc1F	-4	62*	-7	9	-2	4
COc1ccc(-n2nc(C(=O)c3cccs3)cc(-c3nc4ccccc4[nH]3)c2=N)cc1	22*	.	.	-45	-1	7
COc1nccnc1NS(=O)(=O)c1ccc(NS(=O)(=O)c2ccc(NC(C)=O)cc2)cc1	-4	68*	-2	-20	0	-3
Cn1c(=O)oc2cc(S(=O)(=O)N3CCCC(C(=O)N4CC=C(c5ccccc5)CC4)C3)ccc21 (stereo unspecified)	-5	61*	-3	16	-1	6
CCCCOC(=O)c1ccc(-c2ccc(/C=N/NC(=S)NCC)o2)cc1	23*	-3	3	-38	6	-1
Cc1cc(C)c2sc(NNC(=O)c3ccc(S(=O)(=O)N4CCc5ccccc5C4)cc3)nc2c1	.	.	.	.	7.7*	-1
CCn1c2ccc(Cl)cc2c2nc3ccccc3nc21	43*	-33	9	-39	0	5
COc1cccc(NC(=O)CCSc2ccc(C)cc2)c1	.	12	-3	.	0	16
Cc1cc(C(=O)NCC(=O)OCC(=O)N(C(C)C)C(C)C)ccc1[N+](=O)[O-]	.	3	-4	.	0	-13
Cc1c(N/N=C(\C#N)C(=O)c2ccccc2)c(=O)n(-c2ccccc2)n1C	.	14	1	.	0	11
O=[N+]([O-])c1ccc(N=Nc2ccc(O)cc2O)cc1	-8	94*	-9	-23	-2	-2
COc1ccccc1NC(=O)CN1CCC(n2c(C)nc3cc(F)ccc32)CC1	19*	20	2	-30	4	-16
CN(C)CCCNC(=S)N1CCn2c(nc3ccccc32)C1	.	.	.	.	-1	-4
O=C(O)CCCCCn1c(O)c(C=C2N=c3ccccc3=N2)sc1=S	.	69*	0	.	-2	2
COc1ccc(/C=N/NC(=O)c2nc(-c3ccccc3)cc(-c3ccccc3)n2)cc1OC	-12	6	-3	29	-3	0
NS(=O)(=O)c1ccc(N2N=C(c3ccccc3)CC2c2ccccc2)cc1 (stereo unspecified)	.	42	4	.	5.4*	-12
N#CC(c1ccc(F)cc1)c1ccc(C(=O)c2ccc(F)cc2)cc1 (stereo unspecified)	-2	87*	-5	-7	0	-1
COc1ccccc1C(=O)Nc1nc(-c2ccc(S(=O)(=O)N3CCOCC3)cc2)cs1	-7	60	23	77*	2	25
CCOC(=O)c1cc2ccc(OC)cc2oc1=O	-8	.	.	18	-1	-2
Cc1ccc(-c2csc3ncnc(Sc4nnc(CN5CCCCCC5=O)o4)c23)cc1	-10	-10	17	52*	7	27*
SMILES	S1P2 agonist	Mac1 fbg inh	CD11b adhes enh	S1P2 blocker	GALR2 agonist	GALR2 antag
CN1c2ccccc2C(O)=C(C(=S)Nc2ccc(F)c(Cl)c2)S1(=O)=O	-3	84*	-10	-48	0	-1
CC(C(=O)O)N1C(=O)/C(=C/c2cccn2C)SC1=S (stereo unspecified)	.	.	.	.	-1	-6
CCOC(=O)Cc1ccc(NC(=O)c2ccc(C(C)(C)C)cc2)cc1	-6	98*	-6	-5	-1	-11
Cn1c(=O)oc2cc(S(=O)(=O)NCC3CCCO3)ccc21 (stereo unspecified)	20*	.	.	6	1	14
Cc1sc2ncnc(NCC(C)(C)N3CCOCC3)c2c1C	-6	68*	-5	64*	0	26
CCCC(=O)Nc1ccc(N2CCN(C(=O)c3ccccc3C)CC2)cc1	-6	-7	3	6	-1	33*
CCCc1nc(N)c(C#N)c(N)c1C#N	17*	-6	2	-37	-1	-4
Cc1cccn2c(=O)c3cc(C(=O)NCCc4ccccc4)c(=N)n(CCCn4ccnc4)c3nc12	64*	5	0	-98	8	-5
O=C(CSc1nc2c([nH]c3ccccc32)c(=O)n1-c1ccccc1)N1CCOCC1	.	-4	-1	.	-2	2
Cc1ccc(C(=O)Nc2nc(=O)n(C(=O)CC(C)C)s2)cc1	-6	70	-9	19	-2	1
CCOCCn1c(CN(Cc2ccccc2)Cc2ccccc2)nc2c1c(=O)n(C)c(=O)n2C	-2	-2	7	-7	-1	3
C#CCNc1nc(CC)nc2c1nnn2Cc1ccccc1F	28*	-5	-4	-30	0	-3
Cc1cc(=O)oc2cc(Nc3ccccc3)ccc12	.	3	1	.	0	12
CCOC(=S)SCC(=O)Nc1nc(-c2ccccc2)cs1	.	-1	7	.	-1	3
Nc1nc2nc(-c3ccc(OCc4ccccc4)cc3)cc(C(F)(F)F)n2n1	33*	-30	0	-70	5	2
COC(=O)C1CCN(c2ccc(C(N)=O)cc2[N+](=O)[O-])CC1	.	8	10	.	-2	1
Cc1nn(C)c(C)c1CN(C)S(=O)(=O)c1ccc2ccccc2c1	-2	.	.	50*	-2	17
Cc1nc2ccccc2cc1OCc1ccccc1	-2	.	.	31	-1	24
Cc1scc(C(=O)N/N=C/c2ccc(Cl)s2)c1C	.	.	.	.	0	-2
Cc1cc(C)c2c(N)c(S(=O)c3ccc(C(C)(C)C)cc3)sc2n1 (stereo unspecified)	-13	23	2	-4	-3	10
FC(F)Sc1ccc(NC(=S)NCC2CCCCC2)cc1	-3	92*	-10	3	-4	-4
OCCN(CCO)c1ncnc2c1sc1nc(N3CCOCC3)c3c(c12)CCCC3	23*	3	5	-51	1	2
CCCn1c(NCc2c[nH]c3ccccc23)nc2ccccc21	21*	-3	-2	-31	-1	2
CN(C)S(=O)(=O)Oc1ccsc1C(=O)Nc1ccc(Cl)cc1	1	.	.	4	0	16
COc1ccc(N(C)C(=O)c2onc3c2CCCC3)cc1	.	.	.	.	0	-2
N#C/C(=C/c1ccc(N2CCCC2)c([N+](=O)[O-])c1)c1nc2ccccc2[nH]1	-1	.	.	15	-2	12
Cc1noc(C)c1CSc1nc2ccccc2nc1NS(=O)(=O)c1ccc(Cl)cc1	-7	98*	-8	10	-2	-8
COc1cccc(C(=O)/C=C/Nc2cccc(O)c2)c1	-2	91*	-7	-14	-1	-1
O=C(Nc1nccs1)c1cc2c(s1)CCCCC2	-5	72*	-5	-9	-1	10

High-throughput results as filed in PubChem BioAssay.
